Measured values taken from PubChem BioAssay AID1159580 (chemical genetic matrix, 2015).
Screen size: about 5,500 compounds; about 2,000 (36%) were called active. Inconclusive results (about 18%) are left out. Rule as the data show it: active = normalized growth mostly below about 0.91 (no sharp cut-off); inconclusive = no clear call, values can overlap the other calls; inactive = mostly above about 0.92. The list shows a part of the results.

Assay: chemical genetic growth profiling, strain panel (AID 1159580);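 also: tested at 20 µM; growth read once vehicle control cultures reached saturation at 30 °C; 1 = growth at the plate median or of vehicle wells; lower values mean less growth of the strain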
Details: S. cerevisiae deletion strains, growth OD
[1] = locus YDL101C, strain DUN1, active compounds read low
[2] = locus YHR030C, strain SLT2, active compounds read low

Measured: normalized growth

COc1cc(C(=O)Oc2c(Cl)cc(Cl)cc2C=Nc2ccc([N+](=O)[O-])cc2C#N)cc(OC)c1OC
active: locus YDL214C, strain PRR2, active compounds read low 0.56 | locus YDR477W, strain SNF1, active compounds read low 0.598 | locus YER123W, strain YCK3, active compounds read low 0.352 | locus YER133W, strain GLC7, active compounds read low 0.553 | locus YFR019W, strain FAB1, active compounds read low 0.593 | locus YGR040W, strain KSS1, active compounds read low 0.622 | locus YGR052W, strain FMP48, active compounds read low 0.508 | locus YGR092W, strain DBF2, active compounds read low 0.302 | [2] 0.324 | locus YHR079C, strain IRE1, active compounds read low 0.371 | locus YHR082C, strain KSP1, active compounds read low 0.497 | locus YHR205W, strain SCH9, active compounds read low 0.429 | locus YJL095W, strain BCK1, active compounds read low 0.408 | locus YJL157C, strain FAR1, active compounds read low 0.565 | locus YJR066W, strain TOR1, active compounds read low 0.366 | locus YKL048C, strain ELM1, active compounds read low 0.765 | locus YKL067W, strain YNK1, active compounds read low 0.558 | locus YKL101W, strain HSL1, active compounds read low 0.654 | locus YKL203C, strain TOR2, active compounds read low 0.678 | locus YLR113W, strain HOG1, active compounds read low 0.458 | locus YLR133W, strain CKI1, active compounds read low 0.543 | locus YLR403W, strain SFP1, active compounds read low 0.439 | locus YML070W, strain DAK1, active compounds read low 0.544 | locus YMR205C, strain PFK2 (second series), active compounds read low 0.59 | locus YNL020C, strain ARK1, active compounds read low 0.503 | locus YNL183C, strain NPR1, active compounds read low 0.465 | locus YNL307C, strain MCK1 (second series), active compounds read low 0.5 | locus YOL136C, strain PFK27, active compounds read low 0.492 | locus YOR061W, strain CKA2, active compounds read low 0.439 | locus YOR119C, strain RIO1, active compounds read low 0.549 | locus YOR231W, strain MKK1, active compounds read low 0.46 | locus YPL031C, strain PHO85, active compounds read low 0.572 | locus YPL153C, strain RAD53, active compounds read low 0.581 | locus YPL204W, strain HRR25, active compounds read low 0.548 | locus YPL256C, strain CLN2, active compounds read low 0.431
inactive: locus YAR019C, strain CDC15, active compounds read low 0.988 | locus YBL105C, strain PKC1, active compounds read low 0.972 | locus YBR135W, strain CKS1, active compounds read low 0.969 | locus YBR136W, strain MEC1, active compounds read low 0.988 | locus YBR160W, strain CDC28, active compounds read low 0.974 | locus YDL017W, strain CDC7, active compounds read low 0.974 | locus YDL028C, strain MPS1, active compounds read low 0.977 | [1] 0.987 | locus YDL108W, strain KIN28, active compounds read low 0.982 | locus YDL132W, strain cdc53, active compounds read low 0.967 | locus YDR052C, strain DBF4, active compounds read low 0.989 | locus YDR054C, strain cdc34, active compounds read low 0.968 | locus YDR226W, strain ADK1, active compounds read low 0.978 | locus YFL009W, strain cdc4, active compounds read low 0.961 | locus YFL029C, strain CAK1, active compounds read low 0.983 | locus YFR003C, strain YPI1, active compounds read low 0.975 | locus YFR028C, strain CDC14, active compounds read low 0.973 | locus YIL147C, strain SLN1, active compounds read low 0.979 | locus YJL128C, strain PBS2, active compounds read low 0.928 | locus YJR016C, strain ILV3, active compounds read low 0.986 | locus YJR066W, strain TOR1 (second series), active compounds read low 0.812 | locus YKL193C, strain SDS22, active compounds read low 0.965 | locus YMR001C, strain CDC5, active compounds read low 0.98 | locus YMR277W, strain FCP1, active compounds read low 0.97 | locus YNL006W, strain LST8, active compounds read low 0.991 | locus YNL161W, strain CBK1, active compounds read low 0.98 | locus YNL207W, strain RIO2, active compounds read low 0.981 | locus YNL222W, strain SSU72, active compounds read low 0.975 | locus YOL078W, strain AVO1, active compounds read low 0.975 | locus YOR329C, strain SCD5, active compounds read low 0.971 | locus YPL209C, strain IPL1, active compounds read low 0.976 | locus YPR025C, strain CCL1, active compounds read low 0.963 | locus YPR106W, strain ISR1, active compounds read low 0.971 | locus YPR111W, strain DBF20, active compounds read low 0.945 | strain NNK1, active compounds read low 0.979 | strain TSCII, active compounds read low 0.98

COc1cc(N=Cc2ccc3c(c2)OCO3)c(OC)cc1Cl
inactive: locus YAL013W, strain DEP1, active compounds read low 1.01 | locus YBR229C, strain ROT2, active compounds read low 1.01 | locus YCL061C, strain MRC1, active compounds read low 1 | [1] 0.984 | locus YDR150W, strain NUM1, active compounds read low 0.91 | locus YEL061C, strain CIN8, active compounds read low 1.04 | locus YGR078C, strain PAC10, active compounds read low 0.994 | locus YGR229C, strain SMI1, active compounds read low 1.01 | [2] 0.982 | locus YHR087W, strain rtc3, active compounds read low 0.989 | locus YJR043C, strain POL32, active compounds read low 1 | locus YJR075W, strain HOC1, active compounds read low 0.983 | locus YLR039C, strain RIC1, active compounds read low 0.97 | locus YLR058C, strain SHM2 (second series), active compounds read low 1 | locus YLR085C, strain ARP6, active compounds read low 1.04 | locus YLR262C, strain YPT6, active compounds read low 0.99 | locus YML094W, strain GIM5, active compounds read low 1.02 | locus YMR219W, strain ESC1, active compounds read low 0.991 | locus YMR263W, strain SAP30, active compounds read low 0.939 | locus YMR307W, strain GAS1, active compounds read low 1.05 | locus YNL128W, strain TEP1, active compounds read low 1.01 | locus YNL153C, strain GIM3, active compounds read low 0.988 | locus YNL298W, strain CLA4 (second series), active compounds read low 1.01 | locus YNL322C, strain KRE1, active compounds read low 1 | locus YNR030W, strain Alg12, active compounds read low 1.01 | locus YPL055C, strain LGE1, active compounds read low 0.998 | locus YPL241C, strain CIN2, active compounds read low 1.02 | locus YPR135W, strain CTF4, active compounds read low 0.973
